Experimental data reported in PMC5540273 (PLoS ONE, 2017).

What was measured:
Details in all cases: concentration: 1 μM, replicates: in singlicate; n = 1
DYRK1B = tested on: DYRK1B
DYRK2 = tested on: DYRK2
EGFR = tested on: EGFR
EIF2AK1 = tested on: EIF2AK1
EPHA1 = tested on: EPHA1
EPHA2 = tested on: EPHA2
EPHA3 = tested on: EPHA3
EPHA4 = tested on: EPHA4
EPHA5 = tested on: EPHA5
EPHA6 = tested on: EPHA6
EPHA7 = tested on: EPHA7
EPHA8 = tested on: EPHA8
EPHB1 = tested on: EPHB1
EPHB2 = tested on: EPHB2
EPHB3 = tested on: EPHB3
EPHB4 = tested on: EPHB4
EPHB6 = tested on: EPHB6
ERBB2 = tested on: ERBB2
ERBB3 = tested on: ERBB3
ERBB4 = tested on: ERBB4
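Note: KINOMEscan kinase panel screen.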

SMILES | %Inh (DYRK1B) [%] | %Inh (DYRK2) [%] | %Inh (EGFR) [%] | %Inh (EIF2AK1) [%] | %Inh (EPHA1) [%] | %Inh (EPHA2) [%] | %Inh (EPHA3) [%] | %Inh (EPHA4) [%] | %Inh (EPHA5) [%] | %Inh (EPHA6) [%] | %Inh (EPHA7) [%] | %Inh (EPHA8) [%] | %Inh (EPHB1) [%] | %Inh (EPHB2) [%] | %Inh (EPHB3) [%] | %Inh (EPHB4) [%] | %Inh (EPHB6) [%] | %Inh (ERBB2) [%] | %Inh (ERBB3) [%] | %Inh (ERBB4) [%]
Cl.Cl.NC(CNC(=O)c1cc(Br)c(-c2ccnc3[nH]ccc23)s1)c1ccccc1 (centres unmarked) [GSK1322949] | 95 | 80 | 17 | 1 | 24 | 1 | 26 | 0 | 0 | 0 | 10 | 24 | 27 | 15 | 0 | 3 | 75 | 24 | 18 | 0
COc1cccc(C2=C(Nc3cccc(O)c3)C(=O)NC2=O)c1 [SB-390771] | 24 | 9 | 41 | 3 | 0 | 29 | 0 | 27 | 0 | 24 | 10 | 18 | 11 | 16 | 31 | 16 | 49 | 23 | 0 | 2
COc1cc(Nc2ccnc3cc(-c4ccncc4)ccc23)cc(OC)c1OC.Cl [GW494610] | 0 | 4 | 58 | 0 | 96.9 | 83 | 48 | 48 | 37 | 0 | 0 | 99.2 | 74 | 57 | 0 | 50 | 98 | 49 | 50 | 5
Cc1cccc(Nc2nc(NCCN)ncc2C(N)=O)c1 [GSK1292139] | 27 | 33 | 15 | 0 | 14 | 0 | 64 | 0 | 0 | 0 | 52 | 58 | 1 | 0 | 0 | 0 | 50 | 4 | 0 | 10
Nc1cccc(-c2ccc3c(N)n[nH]c3c2)c1 [GSK2193613] | 0 | 74 | 0 | 0 | 9 | 5 | 15 | 0 | 0 | 3 | 9 | 29 | 9 | 0 | 13 | 14 | 14 | 0 | 0 | 0
COc1ccc(C)c(Nc2ccnc(Nc3ccc(-c4cnc[nH]4)cc3)n2)c1.Cl [GW784041] | 0 | 0 | 28 | 0 | 62 | 45 | 3 | 31 | 4 | 12 | 6 | 26 | 14 | 21 | 17 | 60 | 69 | 0 | 89 | 0
Cc1cc(-c2c(-c3ccc(F)cc3)ncn2CCCN2CCOCC2)nc(N)n1 [SB-222517] | 20 | 34 | 0 | 0 | 0 | 0 | 0 | 20 | 9 | 30 | 0 | 0 | 0 | 12 | 29 | 10 | 0 | 0 | 0 | 0
Cc1ccc(Nc2ccnc(Nc3ccc(C)c(F)c3)n2)cc1O.Cl [GW582868] | 0 | 0 | 38 | 3 | 48 | 19 | 0 | 2 | 0 | 6 | 0 | 26 | 1 | 0 | 0 | 8 | 0 | 19 | 13 | 9
CN(c1ccc(NC(=O)N2CCN(CCCN3CCOCC3)CC2)cc1)c1ccnc(Nc2ccc(CS(C)(=O)=O)cc2)n1.Cl [GW830899] | 0 | 0 | 48 | 0 | 48 | 22 | 0 | 4 | 0 | 0 | 0 | 0 | 0 | 4 | 0 | 22 | 81 | 2 | 17 | 0
Cc1ccc(NC(=O)c2ccnc(N3CCCCC3)c2)cc1-c1ccc(C(=O)NCC2CC2)cc1 [GW775610] | 29 | 2 | 26 | 0 | 0 | 5 | 6 | 0 | 31 | 0 | 0 | 0 | 0 | 0 | 0 | 0 | 5 | 21 | 0 | 19
